Measured values as given in PubChem BioAssay AID1159580 (chemical genetic matrix, 2015).
Where “and” joins values, the source holds several entries; their conditions need not be identical. Equal entries are not always repeated. Out of some 5,500 compounds screened, about 2,000 (36%) were called active. Not shown: some 18% with an inconclusive outcome. No stated cut-off is given here; in the data, active means normalized growth mostly below about 0.91 (no sharp cut-off); inconclusive means no clear call, values can overlap the other calls; inactive means mostly above about 0.92. The list shows a part of the results.

Experiment: chemical genetic growth profiling, strain panel (AID 1159580);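 further: tested at 20 µM; growth read once vehicle control cultures reached saturation at 30 °C; 1 = growth at the plate median or of vehicle wells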
Settings: growth OD

Measured: normalized growth

COc1c2c(cc3c1OCO3)CC[N+](C)=C2
inactive: S. cerevisiae deletion strains, locus YAL013W, strain DEP1, stronger effect = lower value 1 | S. cerevisiae deletion strains, locus YAL021C, strain ccr4, stronger effect = lower value 0.977 | S. cerevisiae deletion strains, locus YAL026C, strain drs2, stronger effect = lower value 0.995 | S. cerevisiae deletion strains, locus YAL030W, strain snc1, stronger effect = lower value 0.994 | S. cerevisiae deletion strains, locus YBL061C, strain skt5, stronger effect = lower value 1.01 | S. cerevisiae deletion strains, locus YBR009C, strain hhf1, stronger effect = lower value 0.984 | S. cerevisiae deletion strains, locus YBR021W, strain FUR4, stronger effect = lower value 1.02 | S. cerevisiae deletion strains, locus YBR023C, strain chs3, stronger effect = lower value 1.01 | S. cerevisiae deletion strains, locus YBR171W, strain sec66, stronger effect = lower value 0.997 | S. cerevisiae deletion strains, locus YBR229C, strain ROT2, stronger effect = lower value 0.999 | S. cerevisiae deletion strains, locus YBR231C, strain swc5, stronger effect = lower value 1.03 | S. cerevisiae deletion strains, locus YBR279W, strain paf1, stronger effect = lower value 1 | S. cerevisiae deletion strains, locus YCL011C, strain gbp2, stronger effect = lower value 0.986 | S. cerevisiae deletion strains, locus YCL016C, strain dcc1, stronger effect = lower value 0.974 | S. cerevisiae deletion strains, locus YCL029C, strain bik1, stronger effect = lower value 0.993 | S. cerevisiae deletion strains, locus YCL069W, strain vba3, stronger effect = lower value 0.99 | S. cerevisiae deletion strains, locus YCR088W, strain abp1, stronger effect = lower value 1 | S. cerevisiae deletion strains, locus YDL005C, strain med2, stronger effect = lower value 1 | S. cerevisiae deletion strains, locus YDL035C, strain GPR1, stronger effect = lower value 1.01 | S. cerevisiae deletion strains, locus YDL040C, strain nat1, stronger effect = lower value 1.01 | S. cerevisiae deletion strains, locus YDL074C, strain BRE1, stronger effect = lower value 1.04 | S. cerevisiae deletion strains, locus YDL101C, strain DUN1, stronger effect = lower value 1.02 | S. cerevisiae deletion strains, locus YDL134C, strain PPH21, stronger effect = lower value 1.05 | S. cerevisiae deletion strains, locus YDL185W, strain tfp1, stronger effect = lower value 1.01 | S. cerevisiae deletion strains, locus YDL192W, strain arf1, stronger effect = lower value 1 | S. cerevisiae deletion strains, locus YDR001C, strain nth1, stronger effect = lower value 0.977 | S. cerevisiae deletion strains, locus YDR069C, strain doa4, stronger effect = lower value 1.01 | S. cerevisiae deletion strains, locus YDR101C, strain arx1, stronger effect = lower value 1 | S. cerevisiae deletion strains, locus YDR137W, strain rgp1, stronger effect = lower value 1 | S. cerevisiae deletion strains, locus YDR150W, strain NUM1, stronger effect = lower value 0.993 | S. cerevisiae deletion strains, locus YDR159W, strain sac3, stronger effect = lower value 1.08 | S. cerevisiae deletion strains, locus YDR162C, strain NBP2, stronger effect = lower value 1.05 | S. cerevisiae deletion strains, locus YDR195W, strain ref2 1.01 | S. cerevisiae deletion strains, locus YDR297W, strain sur2, stronger effect = lower value 1.02 | S. cerevisiae deletion strains, locus YDR318W, strain mcm21, stronger effect = lower value 1 | S. cerevisiae deletion strains, locus YDR334W, strain swr1, stronger effect = lower value 0.991 | S. cerevisiae deletion strains, locus YDR335W, strain msn5, stronger effect = lower value 0.996 | S. cerevisiae deletion strains, locus YDR388W, stronger effect = lower value 0.994 | S. cerevisiae deletion strains, locus YDR392W, strain spt3, stronger effect = lower value 0.93 | S. cerevisiae deletion strains, locus YDR502C, strain sam2, stronger effect = lower value 1.01 | S. cerevisiae deletion strains, locus YEL003W, strain gim4, stronger effect = lower value 1 | S. cerevisiae deletion strains, locus YEL037C, strain rad23, stronger effect = lower value 0.986 | S. cerevisiae deletion strains, locus YEL061C, strain CIN8 (second series), stronger effect = lower value 0.998 | S. cerevisiae deletion strains, locus YER015W, strain faa2, stronger effect = lower value 0.998 | S. cerevisiae deletion strains, locus YER016W, strain bim1, stronger effect = lower value 1.01 | S. cerevisiae deletion strains, locus YER110C, stronger effect = lower value 1.01 | S. cerevisiae deletion strains, locus YER111C, strain swi4, stronger effect = lower value 1 | S. cerevisiae deletion strains, locus YER155C, strain BEM2 (second series), stronger effect = lower value 1.06 | S. cerevisiae deletion strains, locus YER155C, strain BEM2, stronger effect = lower value 0.976 | S. cerevisiae deletion strains, locus YER167W, strain BCK2, stronger effect = lower value 0.997 | S. cerevisiae deletion strains, locus YFR010W, strain ubp6, stronger effect = lower value 0.996 | S. cerevisiae deletion strains, locus YGL078C, strain dbp3, stronger effect = lower value 1.04 | S. cerevisiae deletion strains, locus YGL086W, strain mad1, stronger effect = lower value 1.01 | S. cerevisiae deletion strains, locus YGL167C, strain pmr1, stronger effect = lower value 0.993 | S. cerevisiae deletion strains, locus YGL173C, strain kem1, stronger effect = lower value 1.02 | S. cerevisiae deletion strains, locus YGL227W, strain vid30, stronger effect = lower value 0.999 | S. cerevisiae deletion strains, locus YGL240W, strain doc1, stronger effect = lower value 1.02 | S. cerevisiae deletion strains, locus YGL248W, strain PDE1, stronger effect = lower value 1.03 | S. cerevisiae deletion strains, locus YGL253W, strain hxk2, stronger effect = lower value 1 | S. cerevisiae deletion strains, locus YGR078C, strain PAC10, stronger effect = lower value 0.987 | S. cerevisiae deletion strains, locus YGR135W, strain pre9, stronger effect = lower value 1.03 | S. cerevisiae deletion strains, locus YGR252W, strain gcn5, stronger effect = lower value 1.05 | S. cerevisiae deletion strains, locus YHR013C, strain ard1, stronger effect = lower value 0.974 | S. cerevisiae deletion strains, locus YHR027C, strain rpn1, stronger effect = lower value 0.981 | S. cerevisiae deletion strains, locus YHR030C, strain SLT2, stronger effect = lower value 0.989 | S. cerevisiae deletion strains, locus YHR079C, strain IRE1 (second series), stronger effect = lower value 1.01 | S. cerevisiae deletion strains, locus YHR079C, strain IRE1, stronger effect = lower value 1 | S. cerevisiae deletion strains, locus YHR094C, strain hxt1, stronger effect = lower value 1 | S. cerevisiae deletion strains, locus YHR129C, strain ARP1, stronger effect = lower value 1 | S. cerevisiae deletion strains, locus YHR142W, strain chs7, stronger effect = lower value 0.982 | S. cerevisiae deletion strains, locus YHR200W, strain rpn10, stronger effect = lower value 0.998 | S. cerevisiae deletion strains, locus YIL066C, strain RNR3, stronger effect = lower value 1 | S. cerevisiae deletion strains, locus YIL073C, strain SPO22, stronger effect = lower value 1.06 | S. cerevisiae deletion strains, locus YIL125W, strain kgd1, stronger effect = lower value 0.995 | S. cerevisiae deletion strains, locus YIR030C, strain dcg1, stronger effect = lower value 1.01 | S. cerevisiae deletion strains, locus YJL092W, strain hpr5, stronger effect = lower value 0.988 | S. cerevisiae deletion strains, locus YJL095W, strain BCK1 (second series), stronger effect = lower value 1 | S. cerevisiae deletion strains, locus YJL095W, strain BCK1, stronger effect = lower value 1.05 and 0.977 | S. cerevisiae deletion strains, locus YJL115W, strain asf1, stronger effect = lower value 0.977 | S. cerevisiae deletion strains, locus YJL129C, strain trk1, stronger effect = lower value 1.01 | S. cerevisiae deletion strains, locus YJL134W, strain LCB3, stronger effect = lower value 0.994 | S. cerevisiae deletion strains, locus YJL154C, strain vps35, stronger effect = lower value 0.985 | S. cerevisiae deletion strains, locus YJL164C, strain tpk1, stronger effect = lower value 0.965 | S. cerevisiae deletion strains, locus YJL166W, strain qcr8, stronger effect = lower value 1.01 | S. cerevisiae deletion strains, locus YJL168C, strain set2, stronger effect = lower value 1.01 | S. cerevisiae deletion strains, locus YJL187C, strain SWE1 (second series), stronger effect = lower value 1.04 | S. cerevisiae deletion strains, locus YJL187C, strain SWE1, stronger effect = lower value 1.02 | S. cerevisiae deletion strains, locus YJR043C, strain POL32, stronger effect = lower value 0.99 | S. cerevisiae deletion strains, locus YJR066W, strain TOR1, stronger effect = lower value 0.886 | S. cerevisiae deletion strains, locus YKL009W, strain mrt4, stronger effect = lower value 1.04 | S. cerevisiae deletion strains, locus YKL068W, stronger effect = lower value 0.996 | S. cerevisiae deletion strains, locus YKL085W, strain MDH1 (second series), stronger effect = lower value 1.01 | S. cerevisiae deletion strains, locus YKL085W, strain MDH1, stronger effect = lower value 1.01 | S. cerevisiae deletion strains, locus YKL160W, strain elf1, stronger effect = lower value 0.977 | S. cerevisiae deletion strains, locus YKL190W, strain CNB1, stronger effect = lower value 1 | S. cerevisiae deletion strains, locus YKR001C, strain vps1, stronger effect = lower value 1.02 | S. cerevisiae deletion strains, locus YKR026C, strain gcn3, stronger effect = lower value 0.993 | S. cerevisiae deletion strains, locus YKR091W, strain srl3, stronger effect = lower value 0.99 | S. cerevisiae deletion strains, locus YLL001W, strain dnm1, stronger effect = lower value 1 | S. cerevisiae deletion strains, locus YLL026W, stronger effect = lower value 1 | S. cerevisiae deletion strains, locus YLL041C, strain sdh2, stronger effect = lower value 0.984 | S. cerevisiae deletion strains, locus YLR027C, strain aat2, stronger effect = lower value 1.01 | S. cerevisiae deletion strains, locus YLR039C, strain RIC1, stronger effect = lower value 1.1 | S. cerevisiae deletion strains, locus YLR058C, strain SHM2, stronger effect = lower value 1.02 | S. cerevisiae deletion strains, locus YLR102C, strain apc9, stronger effect = lower value 1 | S. cerevisiae deletion strains, locus YLR113W, strain HOG1, stronger effect = lower value 0.978 | S. cerevisiae deletion strains, locus YLR221C, strain rsa3, stronger effect = lower value 1.04 | S. cerevisiae deletion strains, locus YLR258W, strain gsy2, stronger effect = lower value 1.02 | S. cerevisiae deletion strains, locus YLR262C, strain YPT6 (second series), stronger effect = lower value 0.995 | S. cerevisiae deletion strains, locus YLR262C, strain YPT6, stronger effect = lower value 1.12 | S. cerevisiae deletion strains, locus YLR268W, strain sec22, stronger effect = lower value 0.999 | S. cerevisiae deletion strains, locus YLR320W, strain mms22, stronger effect = lower value 1.06 | S. cerevisiae deletion strains, locus YLR342W, strain FKS1, stronger effect = lower value 1.01 | S. cerevisiae deletion strains, locus YLR357W, strain rsc2, stronger effect = lower value 0.968 | S. cerevisiae deletion strains, locus YLR370C, strain arc18, stronger effect = lower value 1 | S. cerevisiae deletion strains, locus YLR371W, strain rom2, stronger effect = lower value 1.01 | S. cerevisiae deletion strains, locus YLR384C, strain iki3, stronger effect = lower value 0.999 | S. cerevisiae deletion strains, locus YLR418C, strain cdc73, stronger effect = lower value 1.03 | S. cerevisiae deletion strains, locus YML016C, strain PPZ1, stronger effect = lower value 1.01 | S. cerevisiae deletion strains, locus YML032C, strain rad52, stronger effect = lower value 0.999 | S. cerevisiae deletion strains, locus YML120C, strain ndi1, stronger effect = lower value 0.977 | S. cerevisiae deletion strains, locus YML124C, strain tub3, stronger effect = lower value 1.01 | S. cerevisiae deletion strains, locus YMR058W, strain fet3, stronger effect = lower value 1 | S. cerevisiae deletion strains, locus YMR078C, strain ctf18, stronger effect = lower value 1 | S. cerevisiae deletion strains, locus YMR125W, strain sto1, stronger effect = lower value 0.923 | S. cerevisiae deletion strains, locus YMR129W, stronger effect = lower value 0.996 | S. cerevisiae deletion strains, locus YMR205C, strain PFK2, stronger effect = lower value 0.975 | S. cerevisiae deletion strains, locus YMR223W, strain ubp8, stronger effect = lower value 1.02 | S. cerevisiae deletion strains, locus YMR231W, strain pep5, stronger effect = lower value 1.01 | S. cerevisiae deletion strains, locus YMR307W, strain GAS1, stronger effect = lower value 1.03 | S. cerevisiae deletion strains, locus YNL067W, strain RPL9B, stronger effect = lower value 1.03 | S. cerevisiae deletion strains, locus YNL071W, strain lat1, stronger effect = lower value 0.998 | S. cerevisiae deletion strains, locus YNL183C, strain NPR1, stronger effect = lower value 0.923 | S. cerevisiae deletion strains, locus YNL209W, strain ssb2, stronger effect = lower value 0.992 | S. cerevisiae deletion strains, locus YNL233W, strain BNI4, stronger effect = lower value 1.01 | S. cerevisiae deletion strains, locus YNL248C, strain rpa49, stronger effect = lower value 0.924 | S. cerevisiae deletion strains, locus YNL250W, strain rad50, stronger effect = lower value 1.03 | S. cerevisiae deletion strains, locus YNL271C, strain bni1, stronger effect = lower value 1.03 | S. cerevisiae deletion strains, locus YNL298W, strain CLA4, stronger effect = lower value 0.992 | S. cerevisiae deletion strains, locus YNL307C, strain MCK1, stronger effect = lower value 1.01 | S. cerevisiae deletion strains, locus YNL322C, strain KRE1 (second series), stronger effect = lower value 0.997 | S. cerevisiae deletion strains, locus YNR049C, strain mso1, stronger effect = lower value 0.979 | S. cerevisiae deletion strains, locus YNR052C, strain pop2, stronger effect = lower value 1.01 | S. cerevisiae deletion strains, locus YOL012C, strain htz1 0.651 | S. cerevisiae deletion strains, locus YOL147C, strain pex11, stronger effect = lower value 1 | S. cerevisiae deletion strains, locus YOR001W, strain rrp6, stronger effect = lower value 1.03 | S. cerevisiae deletion strains, locus YOR061W, strain CKA2, stronger effect = lower value 1.01 | S. cerevisiae deletion strains, locus YOR069W, strain VPS5, stronger effect = lower value 1 | S. cerevisiae deletion strains, locus YOR070C, strain gyp1, stronger effect = lower value 1.02 | S. cerevisiae deletion strains, locus YOR080W, strain dia2, stronger effect = lower value 1.02 | S. cerevisiae deletion strains, locus YOR083W, strain WHI5, stronger effect = lower value 0.97 | S. cerevisiae deletion strains, locus YOR106W, strain vam3, stronger effect = lower value 0.937 | S. cerevisiae deletion strains, locus YOR136W, strain idh2, stronger effect = lower value 1.03 | S. cerevisiae deletion strains, locus YOR144C, strain elg1, stronger effect = lower value 1 | S. cerevisiae deletion strains, locus YOR184W, strain ser1, stronger effect = lower value 0.996 | S. cerevisiae deletion strains, locus YOR231W, strain MKK1, stronger effect = lower value 0.994 | S. cerevisiae deletion strains, locus YOR265W, strain rbl2, stronger effect = lower value 0.996 | S. cerevisiae deletion strains, locus YOR270C, strain vph1, stronger effect = lower value 0.991 | S. cerevisiae deletion strains, locus YOR290C, strain snf2, stronger effect = lower value 0.919 | S. cerevisiae deletion strains, locus YOR316C, strain cot1, stronger effect = lower value 1.01 | S. cerevisiae deletion strains, locus YPL051W, strain arl3, stronger effect = lower value 1.03 | S. cerevisiae deletion strains, locus YPL078C, strain atp4, stronger effect = lower value 0.952 | S. cerevisiae deletion strains, locus YPL106C, strain sse1, stronger effect = lower value 0.972 | S. cerevisiae deletion strains, locus YPL240C, strain hsp82, stronger effect = lower value 1.01 | S. cerevisiae deletion strains, locus YPL256C, strain CLN2, stronger effect = lower value 0.975 | S. cerevisiae deletion strains, locus YPR119W, strain clb2, stronger effect = lower value 1.01 | S. cerevisiae deletion strains, locus YPR141C, strain kar3, stronger effect = lower value 1.01 | S. cerevisiae deletion strains, locus YPR163C, strain tif3, stronger effect = lower value 1.02 | S. cerevisiae deletion strains, locus YPR167C, strain met16, stronger effect = lower value 1.01 | S. cerevisiae deletion strains, strain wtn01, stronger effect = lower value 1 | S. cerevisiae strains, strain wild type, stronger effect = lower value 1
